In the library only some 4.3% were active in any assay of this set; here they are far more common.
NALP1 inh = NALP1 inflammasome inhibitors in reconstituted yeast, colorimetric, S. cerevisiae, triplicate retest; S. cerevisiae NALP1/ASC/caspase-1 growth, X-gal OD620, 72 h; hit rate 0.61% among 280,000; AID 2071, 2009; inhibition, % at 10 µM; in the data active means inhibition mostly above about 24%, no sharp cut-off; inactive means mostly below about 32%
dFosB activator = activators of delta FosB homodimer, primary screen, biochemical, fluorescence polarization, TAMRA-CDK5 oligo, single point | purified delta FosB; percent of positive-control signal above neutral wells | hit rate 0.99% among 340,000 | activation, % at 25 µM | AID 493131, 2011;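 active means mean activation above about 17%, with every replicate also reaching it, limit read from the data, passing the limit was not always enough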
Target sequence (P13346 whole entry, looked up): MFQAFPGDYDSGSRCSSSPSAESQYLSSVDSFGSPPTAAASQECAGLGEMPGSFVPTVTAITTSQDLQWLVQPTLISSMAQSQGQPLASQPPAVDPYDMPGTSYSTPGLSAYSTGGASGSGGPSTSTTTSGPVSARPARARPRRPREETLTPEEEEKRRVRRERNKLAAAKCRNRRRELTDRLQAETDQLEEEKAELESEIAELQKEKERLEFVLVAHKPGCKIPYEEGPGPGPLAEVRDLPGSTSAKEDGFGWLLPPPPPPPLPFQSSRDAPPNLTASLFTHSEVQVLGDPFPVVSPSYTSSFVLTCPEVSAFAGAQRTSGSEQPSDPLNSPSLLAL
UBC13 polyUb = UBC13 polyubiquitin chain formation inhibitors, primary screen, biochemical, TR-FRET, uHTS; inhibition, % at 20 µM; Ubiquitin-conjugating enzyme E2 N (Homo sapiens), P61088; hit rate 0.47% among 330,000; in the data active means inhibition above about 45%, passing the limit was not always enough
Target sequence (P61088 whole entry, looked up): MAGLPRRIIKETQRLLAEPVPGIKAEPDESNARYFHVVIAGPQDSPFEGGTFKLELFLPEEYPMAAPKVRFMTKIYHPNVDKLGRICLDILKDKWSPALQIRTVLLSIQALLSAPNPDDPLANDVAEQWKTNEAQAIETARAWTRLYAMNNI
GRIN3A LBD mod = binders of NR3A ligand-binding domain, primary screen, biophysical, differential scanning fluorimetry, uHTS; Glutamate receptor ionotropic, NMDA 3A (GRIN3A) ligand-binding domain; NR3A LBD differential scanning fluorimetry, Tm shift; 0% = protein alone, 100% = glycine-bound protein; Tm shift relative to glycine control, % at 25 µM; hit rate 2.5% among 340,000;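 active means melting temperature shift of at least 10% of the positive control shift, at one fixed dose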
Yeast superoxide = reduction of superoxide in aged yeast, primary screen, HTS | AID 2690, 2010 | S. cerevisiae aged cells, superoxide DHE fluorescence; active compounds read low | hit rate 0.18% among 330,000 | superoxide response (% of plate mean), % at 10 µM;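 active means superoxide response under a set limit, about three screen SD below normal, cut at about 65% in these data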;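 further: yeast aged for seven days with compound at 30 °C before DHE staining; 100% = average MFI of all compound-treated wells on the plate with controls excluded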
Numbers without * were called inactive; . = no result shown; + = active, no number.

SMILES	NALP1 inh	dFosB activator	UBC13 polyUb	GRIN3A LBD mod	Yeast superoxide
CCOc1ccc(NC(=S)NCc2nc3ccccc3[nH]2)cc1	6.0	-9.9	3.6	-3.1	104.9
O=C(O)c1ccccc1C(=O)Nc1ccc(S(=O)(=O)Nc2ccc(F)cc2)cc1	8.9	9.2	-5.6	10.0*	107.1
COc1ccc(NC(=S)NC(NC(C)=O)C(Cl)(Cl)Cl)c([N+](=O)[O-])c1 (stereo not given)	24.7	-1.0	-2.4	-1.8	92.0
COc1ccc(S(=O)(=O)N(C)C[C@H]2Oc3ccc(NC(=O)Nc4ccc(C(F)(F)F)cc4)cc3C(=O)N([C@H](C)CO)C[C@@H]2C)cc1	.	-5.3	-17.1	22.4*	118.8
CCOCc1cc(CN2CCC(n3nccc3NC(=O)C3CC3)CC2)ccc1OC	21.5	4.4	0.5	1.5	.
Cc1nn(-c2ccccc2)c(/N=C/c2ccccc2O)c1-c1ccccc1	4.4	0.4	-5.8	14.4*	109.4
COC(=O)c1ccc(N/N=C/c2cc([N+](=O)[O-])cc(OC)c2O)cc1	0.8	-9.4	-54.8	29.9*	104.2
N#CCCN(Cc1cccnc1)S(=O)(=O)c1ccc(S(=O)(=O)NC2CCCCC2)cc1	10.4	-2.0	2.4	13.7*	94.7
CCCCn1c(SCC(=O)OCC)nc2c(sc(=S)n2-c2ccccc2OC)c1=O	-3.6	-5.1	0.8	1.1	92.2
COc1ccc(-n2c(SCC(=O)Nc3cc(C)on3)nc3c([nH]c4ccccc43)c2=O)cc1OC	12.0	24.6*	-2.0	-0.6	101.1
O=C1CN(c2ccccc2)C(=S)N1C(=O)c1ccc(Br)cc1	17.1	-2.0	-4.1	-1.8	88.1
CS(=O)c1ccccc1-c1nc(-c2cc(C(F)(F)F)cc(C(F)(F)F)c2)no1 (stereo not given)	-1.8	2.6	18.6	-1.4	113.3
CCOC(=O)CC(=O)CSc1nc(C)cc(C)c1C#N	27.9	-5.9	10.4	-1.1	90.0
O=C(NNC(=S)Nc1ccccc1Cl)c1ccccc1Br	-0.8	-10.1	-4.6	-9.6	105.5
Cc1nn(C)c(C)c1CCC(=O)NC1CC(C)(C)Cc2c1cnn2-c1ccccc1 (stereo not given)	24.4	3.9	3.8	-2.4	104.3
O=C1CC(SC2=NCCS2)C(=O)N1c1ccc(Cl)cc1 (stereo not given)	14.9	-7.4	5.6	23.7*	94.2
CC(C)(C)c1ccc(OCCOc2ccc(C(C)(C)C)cc2NC=O)c(NC=O)c1	16.9	-20.8	-3.5	-12.8	118.7
COc1ccc(Cl)cc1-c1nc(-c2ccc(NC(=O)c3cccs3)cc2)no1	33.3	-15.1	1.4	35.2*	96.0
CCC(=O)N(Cc1cc2ccccc2[nH]c1=O)c1ccccc1OC	7.0	-4.9	4.8	-3.8	103.6
CCN(CC)CCNC(=O)c1ccc2c(c1)NC(=O)c1ccccc1S2	9.3	-6.7	21.5	0.0	94.0
CSc1ccc(S(=O)(=O)N2c3ccccc3CC2C)cc1 (stereo not given)	5.2	5.4	7.1	2.0	94.9
COc1cccc(NC(=O)c2cccs2)c1	10.2	-9.4	-1.3	25.5*	71.2
Cc1nc2ccc(S(=O)(=O)N(C)CC(=O)N3CCc4ccccc43)cc2s1	5.2	-1.2	3.6	-0.4	103.1
COc1ccc2c(-c3ccc(OCCN4CCCCC4)cc3)c(-c3ccccc3OC)sc2c1	.	47.5*	.	8.7	88.6
CCc1nnc2n1N=C(c1ccc(OC)cc1)CS2	6.8	-7.9	-4.4	1.2	115.7
SMILES	NALP1 inh	dFosB activator	UBC13 polyUb	GRIN3A LBD mod	Yeast superoxide
O=Nc1c(-c2ccccc2)cc2ccccn12	38.4*	-1.2	-98.6	-1.7	136.3
Cc1nonc1NC(=O)CSc1nc(C23CC4CC(CC(C4)C2)C3)nc2ccccc12	.	-6.2	10.6	17.5*	116.9
CCOC(=O)Nc1ccc2c(c1)Nc1ccccc1S2	9.1	-6.2	-18.8	12.3*	81.1
Cc1ccc(NC(=O)CCNS(=O)(=O)c2cc(Br)cnc2N)cc1Cl	21.0	-5.3	0.2	29.5*	103.7
O=S(=O)(c1ccc(=S)[nH]c1)N1CCN(Cc2ccccc2)CC1	.	5.9	22.4	1.8	78.2
COc1cc(SC)ccc1C(=O)NCCCn1ccnc1	3.2	-4.4	2.2	-1.6	86.8
CCC(c1ccccc1)c1nc(-c2ccccn2)no1 (stereo not given)	9.4	4.6	-3.4	-0.9	100.4
O=C1Nc2ccc(Br)cc2C1(O)c1ccccc1 (stereo not given)	-1.2	-8.7	6.7	-0.7	86.1
COc1ccc(NC(=O)c2cc3ccc4c5ccccc5[nH]c4c3cc2O)cc1	11.9	4.6	-8.5	229.5*	108.0
Cc1ccc(S(=O)(=O)N(C)c2ccc(OC(C)C(=O)N(C)c3ccccc3)cc2)cc1 (stereo not given)	.	-15.8	0.8	-2.3	.
O=C(O)c1ccccc1C(=O)Nc1n[nH]c(=S)s1	-15.3	-2.7	-1.3	14.2*	96.9
Cc1cc2nc(N3C(=O)CNC3=S)sc2cc1C	4.7	-1.3	-3.2	4.9	94.0
O=C(OCc1ccc(COC(=O)c2ccc(O)cc2)cc1)c1ccc(O)cc1	20.5	3.6	10.4	21.0*	89.2
O=C1N/C(=N\S(=O)(=O)c2ccccc2)S/C1=C\c1cc([N+](=O)[O-])ccc1O	5.6	-7.4	-42.9	14.0*	107.2
c1ccc(CN2CCC3CC2c2cc(N4CCOCC4)ccc23)cc1 (stereo not given)	.	6.4	.	2.4	.
O=C(N/N=C/c1ccccc1)c1[nH]ncc1Br	6.4	-2.8	2.3	-18.3	93.8
CCCc1nnc(NS(=O)(=O)c2ccc(C)cc2)o1	.	1.2	.	0.2	.
O=C(/C=C/c1ccccc1)N1CCN(c2ccc([N+](=O)[O-])c(N3CCOCC3)c2)CC1	16.1	-9.3	-29.6	20.1*	94.8
COc1ccc(NC(=S)Nc2ccc3nsnc3c2)cc1	22.5	-6.6	-48.2	23.5*	96.1
Brc1ccc(-c2noc(C3CCCCC3)n2)cc1	-4.0	4.9	-1.1	14.3*	99.6
COc1ccc(CN2CCN(C(=O)C3CCC(CNS(=O)(=O)c4ccc(C)cc4)CC3)CC2)c(OC)c1OC (stereo not given)	8.7	-14.7	4.9	-2.4	93.2
O=C(C[n+]1ccc(-c2nnc3n2CCC3)cc1)c1ccc(Cl)c(Cl)c1	1.3	-4.7	-0.5	13.1*	88.9
c1ccc(Nc2nc(NCC3CCCO3)c3ccccc3n2)cc1 (stereo not given)	12.6	-9.0	41.1	-2.9	102.6
O=C(COC(=O)CNC(=O)c1ccccc1)Nc1ccc(F)c([N+](=O)[O-])c1	10.6	-11.6	-9.9	13.0*	103.2
O=C(COC(=O)c1ccc2[nH]c3c(c2c1)CCCC3)Nc1ccccc1Cl	10.6	-12.5	13.5	12.6*	95.0
CC1(CCc2ccccc2)NC(=O)N(CC(=O)Nc2c(F)cccc2F)C1=O (stereo not given)	.	1.7	11.2	-0.2	111.0
